Source: PubChem (National Center for Advancing Translational Sciences (NCATS))
Shown are actives, neighbours in structure and some others; about 19% of the full set was active somewhere.
TDP1 cell noCPT – qHTS for Inhibitors of human tyrosyl-DNA phosphodiesterase 1 (TDP1): qHTS in cells in absence of CPT; 15% of 420,000 active; Potency, µM (series often up to 46.2 µM), for the others: at the top dose activity change, negative = growth inhibition, actives largely listed as inhibitors; DT40 Tdp1-/- hTDP1 cells, no CPT, ATP luminescence, 48 h; note: nearly all actives have a fitted effect of over 55% in size
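A cellular qHTS used chicken DT40 cells lacking endogenous Tdp1 but carrying stably transfected human TDP1. Compounds were applied without camptothecin, and cell growth kinetics were judged by ATP-dependent luminescence after ≥48 hr.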
HT1080NT lethal – qHTS for induction of synthetic lethality in tumor cells producing 2HG: qHTS for the HT-1080-NT fibrosarcoma cell line; AID 686970, 2013; HT-1080-NT fibrosarcoma viability, CellTiter-Glo ATP luminescence, 48 h; 1.6% of 360,000 active; Potency, µM (doses to about 46.1 µM), without a hit: at the highest dose activity, negative = less viability, most hits filed as cytotoxic;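 note: NT is the 2HG producing partner of a matched IDH1 knockdown line; 0% = DMSO-treated cells and -100% = media-only wells without cells; nearly all actives have a fitted effect of over 55% in size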
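Fibrosarcoma NT cells, 750 per well in 5% FBS RPMI, were exposed to compound for 48 hours. Viability: CellTiter-Glo luminescence.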
HT1080 IDH1KD tx – qHTS for induction of synthetic lethality in tumor cells producing 2HG: qHTS for the HT-1080-IDH1KD cell line; 2% of 360,000 active; Potency, µM (top dose mostly 46.1 µM), without a hit: at the top dose activity, negative = toxicity, usual class: cytotoxic; HT-1080 IDH1 knockdown viability, ATP luminescence, 48 h;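 note: 0% = DMSO wells and -100% = cell-free medium wells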
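HT-1080-IDH1KD cells (IDH1 knocked down), 750/well in RPMI with 5% FBS, treated with compound 48 h at 37 degrees C. Viability by CellTiter-Glo luminescence, normalised to DMSO and no-cell wells; concentration-response curves classed.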
DT40 TDP1 CPT – qHTS for Inhibitors of human tyrosyl-DNA phosphodiesterase 1 (TDP1): qHTS in cells in presence of CPT | chicken DT40 Tdp1-/-;hTDP1 cells + 20 nM CPT, ATP luminescence, 48 h | Potency, µM (titrated, usually from 46.2 µM), for inactives: at the top dose activity change, negative = growth inhibition, most hits filed as inhibitors | AID 686979, 2013 | 12% of 420,000 active; note: nearly all actives have a fitted effect of over 55% in size
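Chicken DT40 Tdp1-/- cells stably complemented with human TDP1 were seeded at 400 cells/well in medium containing 20 nM camptothecin, exposed to pin-transferred compounds, and grown at 37 °C for at least 48 hr. Viability was read as ATP luminescence.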
KB-V1 MDR tox – qHTS assay for MDR1-selective chemotherapeutics: Primary screen using the drug-selected MDR subline cells KB-V1; KB-V1 MDR cells viability, CellTiter-Glo, 72 h; Potency, µM (top dose mostly 46.1 µM), hits mostly cytotoxic; 3.4% of 400,000 active; note: nearly all actives have a fitted effect of over 60% in size
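Luminescent ATP read-out (CellTiter-Glo, 10 min) measures survival of drug-selected KB-V1 MDR cells after 72 h, 37 degrees C compound exposure. Medium: phenol-red-free DMEM, 10% FBS. Values from fitted concentration-response curves.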
KB-3-1 cytotox – qHTS assay for MDR1-selective chemotherapeutics: Primary screen using the parental adenocarcinoma cell KB-3-1; Potency, µM (series often up to 46.1 µM), usual class: cytotoxic; 1.4% of 400,000 active; AID 1347075, 2019; KB-3-1 viability, CellTiter-Glo ATP luminescence, 72 h; note: nearly all actives have a fitted effect of over 60% in size
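Parental KB-3-1 adenocarcinoma cells in phenol-red-free DMEM with 10% FBS were pin-treated with compounds at several concentrations, incubated 72 h at 37 °C, and viability read by CellTiter-Glo luminescence; concentration-effect curves were fitted after normalization.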
* hit, by the source's call; i = inactive; u = inconclusive; x = no result given; [ ] = another dose, or the depositor's remark. Calls come from the whole dose curve; as a rule, active = well fitted curve in the direction sought with a large enough effect; inconclusive = small, poorly fitted or top-dose-only effect, or another doubt; inactive = no such curve, though single readings can be large; an effect the other way counts as inactive or inconclusive. Unless noted, % is set by controls: 0 for no effect and ±100 for the full control effect; potency is the fitted concentration of half-maximal effect.

SMILES	TDP1 cell noCPT	HT1080NT lethal	HT1080 IDH1KD tx	DT40 TDP1 CPT	KB-V1 MDR tox	KB-3-1 cytotox
COc1ccc(COC(=O)c2[nH]c3c(c2C)C(=O)CC(c2ccc(OC)c(OC)c2)C3)cc1 (stereo not given)	6.5µM*	x	x	9.2µM*	x	x
C=Cn1cc[n+](CC(=O)c2ccc(C)cc2)c1	-24%	11%	13%	17%	i	i
Cc1ccc(C(=O)CCC(=O)OCC(=O)NNC(=O)c2ccc([N+](=O)[O-])cc2)cc1	-16%	1%	-3%	-18%	i	i
O=C(Nc1cc(C(F)(F)F)ccc1N1CCCCC1)c1cccc([N+](=O)[O-])c1	16µM*	-1%	-4%	u	16µM*	i
O=c1[nH]c(CCl)nc2cc(-c3ccc(F)cc3)sc12	4.1µM*	15µM*	7.3µM*	5.2µM*	u	u
CC1CCC(NC(=O)c2ccc(CS(=O)(=O)c3c(Cl)cccc3Cl)o2)CC1 (stereo not given)	u	x	x	15µM*	i	i
Clc1ccc(-c2nnc(CNC3CC3)o2)cc1	u	3%	-2%	20%	i	i
Cc1ccccc1N1CCN(C2CCCN(C(=O)CCC(=O)N(C)C)C2)CC1 (stereo not given)	6%	9%	15%	3%	u	i
Cn1c(NCc2ccco2)nc2c1c(=O)n(Cc1ccc(Cl)c(Cl)c1)c(=O)n2C	18µM*	6%	-11%	u	u	u
COc1ccc(NC(=O)c2cc(C)nc3ccccc23)cc1S(=O)(=O)N1CCOCC1	3%	0%	-9%	0%	u	i
O=C(COC(=O)c1ccc(Cl)c(S(=O)(=O)N2CCCC2)c1)NCc1ccccc1	-29%	1%	1%	u	i	i
Cc1ccc(NC(=O)CCc2nnc3ccc(NCc4ccco4)nn23)cc1	u	-2%	-8%	u	i	i
CCc1ccc(CNC(=O)CSc2cc(=O)n(C)c3ccc(Cl)cc23)cc1	23µM*	x	x	23µM*	i	i
COC(=O)N1CCCCC1c1cc(C(=O)NCc2ccccc2)no1 (stereo not given)	0%	25%	17%	-7%	i	i
COc1ccc2oc(C(=O)OCC(=O)N(C)CC(=O)Nc3ccc(F)cc3)c(C)c2c1	-27%	-20%	-17%	-21%	i	i
Cc1cccc(Oc2ccc(NC(=O)CCC(=O)OCC(=O)c3ccc(Br)cc3)cc2)c1C	12µM*	x	x	13µM*	i	i
c1csc(-c2ccc(N3CCOCC3)nn2)c1	8.2µM*	u	u	u	u	u
CCOc1ccc(OCCCC(=O)NNC(=O)c2ccncc2)cc1	4%	4%	10%	10%	i	i
Cc1ccc(SCC(=O)Nc2ccc3c(c2)C(=O)N(C)C3=O)cc1	-19%	3%	3%	9%	i	i
COc1ccc(OCc2cccc(C(=O)O)c2)cc1	u	u	u	u	18µM*	u
COc1ccc(-c2sc3ccccc3c2-c2cc(OC)ccc2C=O)cc1	21µM*	u	u	u	i	u
Cc1nc(-c2cccc(NC(=O)Nc3ccc([N+](=O)[O-])cc3)c2)no1	4.6µM*	x	x	5.2µM*	i	u
Cn1c(COc2ccc(Br)cc2)nnc1SC1CCc2ccccc2C1=O (stereo not given)	u	-16%	-19%	u	16µM*	u
Cc1ccc(S(=O)(=O)c2nnn3c2nc(NCc2ccc4c(c2)OCO4)c2sccc23)cc1	13µM*	x	x	u	i	i
CCOc1ccc(C(O)(CCC(C)C)C(CN2CCOCC2)c2ccccc2)cc1 (stereo not given)	21µM*	u	18µM*	u	u	i
SMILES	TDP1 cell noCPT	HT1080NT lethal	HT1080 IDH1KD tx	DT40 TDP1 CPT	KB-V1 MDR tox	KB-3-1 cytotox
C/C(=C(\CCOP(=O)(O)O)SC(=O)c1ccccc1)N(C=O)Cc1cnc(C)nc1N	-14%[21.1 µM]	x	x	-13%[21.1 µM]	x	x
O=C(CSc1nnc(-c2ccc(Cl)cc2)n1-c1ccc(Cl)cc1)N/N=C/c1ccco1	u	u	u	21µM*	u	i
Cc1cc(C)nc(/N=C(\N)Nc2ccc(-c3ccccc3)cc2)n1	9.2µM*	16µM*	16µM*	7.3µM*	16µM*	16µM*
CCCCCNS(=O)(=O)c1ccc(N2CCCCS2(=O)=O)cc1	18µM*	x	x	16µM*	u	u
O=C(NCC1(N2CCOCC2)CCCCC1)c1cccc(S(=O)(=O)N2CCc3ccccc3C2)c1	u	-5%	-16%	18µM*	i	i
CCN(c1ccccc1)S(=O)(=O)c1ccc(Oc2ccc([N+](=O)[O-])cc2)nc1	u	-3%	-19%	u	u	i
CCOC(=O)NC(=O)/C(C#N)=N\Nc1cccc(Cl)c1	21µM*	1%	-3%	23µM*	i	u
CC(C)Oc1cccc(C(=O)C2CCCN(C(=O)CCc3cnn(C)c3)C2)c1 (stereo not given)	u	-9%	-6%	16µM*	i	i
Cc1ccccc1NC(=S)NCCc1c[nH]c2ccccc12	u	-2%	-1%	-13%	i	i
CC1CCN(CC(=O)Nc2ccc(S(=O)(=O)N3CCC(C)CC3)cc2)CC1	u	-13%	-8%	u	u	u
CCOc1cc(N2CCOCC2)c(OCC)cc1NC(=O)c1[nH]c(C)c(C(C)=O)c1C	5.8µM*	1%	6%	8.2µM*	i	i
CC1CCc2c(sc(NS(=O)(=O)c3ccccc3)c2C(=O)OC(C)C)C1 (stereo not given)	-21%	-4%	0%	-4%	i	i
O=C(NC(c1ccc(Cl)cc1)c1ccsc1)C1CCN(Cc2cccc(C(F)(F)F)c2)CC1 (stereo not given)	4.1µM*	3%	0%	4.1µM*	u	i
CCC(c1nnnn1Cc1ccco1)N(Cc1cc2cc(C)cc(C)c2[nH]c1=O)CC1CCCO1 (stereo not given)	18µM*	-1%	4%	15µM*	i	i
COC(=O)c1ccc(CN2CCC3(CCC(CNC(=O)c4ccco4)O3)CC2)cc1 (stereo not given)	-15%	x	x	-27%	x	x
